In PubChem BioAssay (NCATS):
Inconclusive results are not listed. Active and inactive are the calls of the source. The call rests on the fitted dose curve; in most records, active means well fitted inhibition curve with a large enough effect; inconclusive means small, poorly fitted or top-dose-only effect; inactive means flat fitted curve, though single readings scatter.

Legend:
[1] = target: Glutathione peroxidase 1 (Homo sapiens) (UniProt P07203); assay: Primary qHTS Assay for Inhibitors of Recombinant Selenoprotein Glutathione Peroxidase 1 (GPX1) (AID 1845191); further: nearly all actives have a fitted effect of over 65% in size; on activity, negative = inhibition: on the % scale 0 is the no-effect control and ±100 the full control effect
Chain of Glutathione peroxidase 1 (Homo sapiens) (P07203 whole entry, looked up): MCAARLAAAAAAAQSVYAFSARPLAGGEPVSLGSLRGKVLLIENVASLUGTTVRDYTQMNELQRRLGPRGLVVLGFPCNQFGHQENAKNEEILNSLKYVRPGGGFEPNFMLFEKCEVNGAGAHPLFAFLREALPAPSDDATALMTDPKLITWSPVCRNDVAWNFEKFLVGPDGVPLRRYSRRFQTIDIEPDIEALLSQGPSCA
Method in brief: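 Recombinant GPX1 (10 nM final) was preincubated with compound for 30 min at room temperature, then reacted with 1 mM GSH, 0.5 mM CHP, 0.5 mM NADPH and 100 nM glutathione reductase; NADPH fluorescence (340/450 nm) was read at 0 and 15 min.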

[2] = target: Phospholipid hydroperoxide glutathione peroxidase GPX4 (Homo sapiens) (UniProt P36969); assay: Primary qHTS Assay for Inhibitors of Recombinant Selenoprotein Glutathione Peroxidase 4 (GPX4) (AID 1845192); further: nearly all actives have a fitted effect of over 65% in size; on activity change, negative = inhibition: series mostly up to about 50 µM; on the % scale 0 is the no-effect control and ±100 the full control effect
Chain of Phospholipid hydroperoxide glutathione peroxidase GPX4 (Homo sapiens) (P36969 whole entry, looked up): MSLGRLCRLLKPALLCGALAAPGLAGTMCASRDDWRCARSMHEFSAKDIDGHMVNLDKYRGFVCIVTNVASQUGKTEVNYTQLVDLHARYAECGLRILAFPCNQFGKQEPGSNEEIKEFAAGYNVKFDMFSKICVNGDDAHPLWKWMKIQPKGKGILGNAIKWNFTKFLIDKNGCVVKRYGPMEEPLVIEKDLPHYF
Method in brief: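 GR-coupled readout: 100 nM GR, 1 mM GSH, 0.5 mM NADPH; NADPH fluorescence (ex 340/em 450 nm) read at t=0 and after 15 min RT. GPX4 200 nM, preincubated 30 min with compound; substrate 0.5 mM CHP.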

[3] = target: Luciferin 4-monooxygenase (Photinus pyralis) (UniProt P08659); assay: Primary firefly luciferase (FLuc) qHTS assay for identification of artifact compounds. (AID 1845220); further: nearly all actives have a fitted effect of over 60% in size;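 on activity change, negative = inhibition: series mostly up to about 54 µM; plate controls were DMSO vehicle for no effect and no enzyme for full effect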
Method in brief: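 In this counter-screen for luciferase artifacts, test compounds met substrate (10 uM each luciferin and ATP) before 10 nM enzyme started the reaction. Light output was measured 5 min later.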

COc1cc([C@@H]2Oc3c(OC)cc(CCCO)cc3[C@@H]2CO[C@@H]2O[C@H](CO)[C@@H](O)[C@H](O)[C@H]2O)ccc1O
inactive: Potency [1] | Potency [2] | Potency [3]

CC1(C)C[C@H]2C3=CCC4[C@@]5(C)CC[C@H](O[C@H]6O[C@H](C(=O)O)[C@@H](O)[C@H](O)[C@H]6O[C@H]6O[C@H](CO)[C@@H](O)[C@H](O)[C@H]6O[C@@H]6O[C@H](CO)[C@@H](O)[C@H](O)[C@H]6O)[C@](C)(CO)C5CC[C@@]4(C)[C@]3(C)CC[C@@]2(C)[C@H](O[C@@H]2OC[C@H](O)[C@H](OC3O[C@H](CO)[C@@H](O)[C@H](O)[C@H]3O)[C@H]2O)[C@@H]1O (some centres undefined)
inactive: activity, negative = inhibition [1] 0.367% [at 9.52 µM] | outcome [2] inactive [at 9.73 µM] | outcome [3] inactive [at 11.6 µM]

O=C(C1CC1)N1CC[C@@H](Cc2n[nH]c(=O)n2-c2ccc(-c3ccc4occc4c3)cc2)C1
inactive: Potency [1] | Potency [2] | Potency [3]

COc1ccccc1-n1c(SCC(=O)Nc2nc3ccc(C)cc3s2)nc2c(c1=O)SCC2
inactive: Potency [1] | Potency [2] | Potency [3]

CC1(C)CC2C3=CCC4C5(C)CCC(OC6OC(C(=O)O)C(O)C(O)C6OC6OC(CO)C(O)C(O)C6OC6OC(CO)C(O)C(O)C6O)C(C)(CO)C5CCC4(C)C3(C)CCC2(C)C(OC2OCC(O)C(OC3OC(CO)C(O)C(O)C3O)C2O)C1O (centres undefined)
inactive: activity, negative = inhibition [1] -11.2% [at 9.52 µM] | activity change, negative = inhibition [2] -2.61% [at 9.73 µM] | activity change, negative = inhibition [3] -3.45% [at 11.6 µM]

CC1(CCC(=O)O)C(=O)C=CC23CC4CC(OC4(C)C2O)C13 (centres undefined)
inactive: Potency [1] | Potency [2] | Potency [3]

COC(=O)C1=COC(O[C@@H]2O[C@H](CO)[C@@H](O)[C@H](O)[C@H]2O)/C(=C\COC(=O)c2ccc(OC3OC(CO)C(O)C(O)C3O)c(OC)c2)C1CC(=O)OCCc1ccc(O)cc1 (some centres undefined)
inactive: Potency [1] | Potency [2] | outcome [3] inactive [at 11.6 µM]

CCC(C)C(=O)O[C@@H]1[C@@H](O)[C@@H](O[C@H]2O[C@H](CO)[C@@H](O)[C@H](O)[C@H]2O)O[C@H](CO)[C@H]1O (some centres undefined)
inactive: Potency [1] | Potency [2] | Potency [3]

C[C@@H]1O[C@@H](O[C@H]2[C@H](OC(C#N)c3ccc(O)cc3)O[C@H](CO)[C@@H](O)[C@@H]2O)[C@H](O)[C@H](O)[C@H]1O (some centres undefined)
inactive: Potency [1] | Potency [2] | Potency [3]

COC1CC(=O)CCC(C)OC(=O)CC1O (centres undefined)
inactive: Potency [1] | Potency [2] | Potency [3]

C[C@@H]1C[C@H](O[C@@H]2O[C@H](CO[C@@H]3OC[C@](O)(CO)[C@H]3O)[C@@H](O)[C@H](O)[C@H]2O)CC(C)(C)[C@H]1/C=C/[C@@H](C)O
inactive: Potency [1] | Potency [2] | Potency [3]

O=C(/C=C/c1ccc(O)cc1)OC[C@]12O[C@H]1[C@@H](O)[C@@H]1C=CO[C@@H](O[C@@H]3O[C@H](CO)[C@@H](O)[C@H](O)[C@H]3O)[C@@H]12
inactive: Potency [1] | Potency [2] | Potency [3]

OC[C@H]1O[C@@H](n2cnc3c(NCc4ccc(O)cc4)ncnc32)[C@H](O)[C@@H]1O
inactive: Potency [1] | Potency [2] | Potency [3]

C=CC(C)(C)O[C@@H]1O[C@H](CO[C@@H]2OC[C@](O)(CO)[C@H]2O)[C@@H](O)[C@H](O)[C@H]1O
inactive: Potency [1] | Potency [2] | Potency [3]

COc1cc(CCc2ccccc2)c(C(=O)O)c2c1CC(C(C)(C)O)O2 (centres undefined)
inactive: Potency [1] | Potency [2] | Potency [3]

O=C(O[C@H]1[C@@H]2C=CO[C@@H](O[C@@H]3O[C@H](CO)[C@@H](O)[C@H](O)[C@H]3O)[C@@H]2[C@@]2(CO)O[C@@H]12)c1ccc(O)c(O)c1
inactive: Potency [1] | Potency [2] | Potency [3]

COc1cc2c(cc1OC)CN(C(=O)[C@@H](NCc1ccncc1)C(C)(C)C)CC2
inactive: Potency [1] | Potency [2] | Potency [3]

CC(=O)OC[C@@]12[C@H](O)C[C@]3(C)C(=CCC4[C@@]5(C)CC[C@H](O[C@@H]6O[C@H](C(=O)O)[C@@H](O[C@@H]7O[C@H](CO)[C@@H](O)[C@H](O)[C@H]7O)[C@H](O)[C@H]6O[C@@H]6O[C@H](CO)[C@@H](O)[C@H](O)[C@H]6O)[C@](C)(CO)C5CC[C@]43C)[C@@H]1CC(C)(C)[C@@H](OC(C)=O)[C@@H]2O (some centres undefined)
inactive: Potency [1] | Potency [2] | outcome [3] inactive [at 11.6 µM]

C/C=C1\[C@H](O[C@@H]2O[C@H](CO)[C@@H](O)[C@H](O)[C@H]2O)OC=C(C(=O)OC)[C@H]1CC(=O)OC
inactive: Potency [1] | Potency [2] | Potency [3]

CC1NC(=O)C(Cc2c[nH]c3ccccc23)NC1=O (centres undefined)
inactive: Potency [1] | Potency [2] | Potency [3]

CC(=O)OC1C=C(C(=O)O)C2(CO)CCC(C)C(C)(CCc3ccoc3)C2C1 (centres undefined)
inactive: Potency [1] | Potency [2] | Potency [3]

CC1OC(OC2C(C)OC(OC3C(OC(=O)/C=C/c4ccc(O)cc4)C(CO)OC(OC4(COC(=O)/C=C/c5ccc(O)cc5)OC(CO)C(O)C4O)C3OC3OCC(O)(CO)C3O)C(O)C2O)C(O)C(O)C1O (centres undefined)
inactive: Potency [1] | Potency [2] | activity change, negative = inhibition [3] -0.562% [at 11.6 µM]

CNC(=O)Nc1ccc(OC)c(NC(=O)NC(=O)c2cc(F)c(F)cc2Cl)c1
inactive: Potency [1] | Potency [2] | Potency [3]
